From PubChem BioAssay AID1159580 (chemical genetic matrix, 2015)
Hit rate of the full screen: of about 5,500 compounds, about 2,000 (36%) were called active. Not shown: some 18% with an inconclusive outcome. No stated cut-off is given here; in the data, active means normalized growth mostly below about 0.91 (no sharp cut-off); inconclusive means no clear call, values can overlap the other calls; inactive means mostly above about 0.92. Some of the results follow.

Assay: chemical genetic growth profiling, strain panel (AID 1159580);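 further: tested at 20 µM; growth read once vehicle control cultures reached saturation at 30 °C; 1 = growth at the plate median or of vehicle wells; lower values mean less growth of the strain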
Conditions: growth OD
[1] = S. cerevisiae deletion strains, locus YAL013W, strain DEP1, active compounds read low
[2] = S. cerevisiae deletion strains, locus YBR229C, strain ROT2, active compounds read low
[3] = S. cerevisiae deletion strains, locus YCL061C, strain MRC1, active compounds read low
[4] = S. cerevisiae deletion strains, locus YDL101C, strain DUN1, active compounds read low
[5] = S. cerevisiae deletion strains, locus YDR150W, strain NUM1, active compounds read low
[6] = S. cerevisiae deletion strains, locus YEL061C, strain CIN8, active compounds read low
[7] = S. cerevisiae deletion strains, locus YGR078C, strain PAC10, active compounds read low
[8] = S. cerevisiae deletion strains, locus YGR229C, strain SMI1, active compounds read low
[9] = S. cerevisiae deletion strains, locus YHR030C, strain SLT2, active compounds read low
[10] = S. cerevisiae deletion strains, locus YHR087W, strain rtc3, active compounds read low
[11] = S. cerevisiae deletion strains, locus YJL187C, strain SWE1, active compounds read low
[12] = S. cerevisiae deletion strains, locus YJR043C, strain POL32, active compounds read low
[13] = S. cerevisiae deletion strains, locus YJR075W, strain HOC1, active compounds read low
[14] = S. cerevisiae deletion strains, locus YKL190W, strain CNB1, active compounds read low
[15] = S. cerevisiae deletion strains, locus YLR039C, strain RIC1, active compounds read low
[16] = S. cerevisiae deletion strains, locus YLR058C, strain SHM2 (second series), active compounds read low
[17] = S. cerevisiae deletion strains, locus YLR085C, strain ARP6, active compounds read low
[18] = S. cerevisiae deletion strains, locus YLR262C, strain YPT6, active compounds read low
[19] = S. cerevisiae deletion strains, locus YML094W, strain GIM5, active compounds read low
[20] = S. cerevisiae deletion strains, locus YMR219W, strain ESC1, active compounds read low
[21] = S. cerevisiae deletion strains, locus YMR263W, strain SAP30, active compounds read low
[22] = S. cerevisiae deletion strains, locus YNL128W, strain TEP1, active compounds read low
[23] = S. cerevisiae deletion strains, locus YNL153C, strain GIM3, active compounds read low
[24] = S. cerevisiae deletion strains, locus YNL298W, strain CLA4 (second series), active compounds read low
[25] = S. cerevisiae deletion strains, locus YNL322C, strain KRE1, active compounds read low
[26] = S. cerevisiae deletion strains, locus YNR030W, strain Alg12, active compounds read low
[27] = S. cerevisiae deletion strains, locus YPL055C, strain LGE1, active compounds read low
[28] = S. cerevisiae deletion strains, locus YPL241C, strain CIN2, active compounds read low
[29] = S. cerevisiae deletion strains, locus YPR135W, strain CTF4, active compounds read low
[30] = S. cerevisiae strains, strain wild type, active compounds read low
[31] = S. cerevisiae deletion strains, locus YDL134C, strain PPH21, active compounds read low

Measured: normalized growth

C=C1SC(=Nc2cccc(OC)c2)N(C(=O)C(c2ccccc2)C2CCCC2)C1(C)C (stereo unspecified)
inactive: [1] 1.01 | [2] 0.971 | [3] 1.01 | [4] 1.06 | [5] 1.02 | [6] 0.963 | [7] 1.01 | [8] 0.983 | [9] 1.03 | [10] 0.957 | [11] 0.999 | [12] 1.01 | [13] 1.02 | [14] 0.977 | [15] 0.922 | [16] 0.979 | [17] 1.02 | [18] 0.919 | [19] 1 | [20] 1 | [21] 1.02 | [22] 0.97 | [23] 1.03 | [24] 1.01 | [25] 0.984 | [26] 1.02 | [27] 0.997 | [28] 1.07 | [29] 1.03 | [30] 0.95

COc1ccc(-c2n[nH]c(=S)n2-c2cccc(OC)c2)cc1
inactive: [1] 0.987 | [2] 0.994 | [3] 0.977 | [4] 0.969 | [31] 0.979 | [5] 0.977 | [6] 1.01 | [7] 0.956 | [9] 1.02 | [10] 1.02 | [11] 0.993 | [12] 0.979 | [13] 0.967 | [15] 0.944 | [16] 0.989 | [17] 0.954 | [18] 1 | [19] 1 | [20] 0.986 | [21] 1 | [22] 0.989 | [23] 0.983 | [24] 0.957 | [25] 0.978 | [26] 0.966 | [27] 0.994 | [28] 0.967 | [29] 0.904

CC(C)(C)c1ccc(-c2n[nH]c(=S)n2-c2cccc(C(F)(F)F)c2)cc1
active: [11] 1.22 [resistant] | [13] 1.24 [resistant] | [15] 0.744
inactive: [1] 0.993 | [2] 1.01 | [4] 0.995 | [5] 1.01 | [6] 0.972 | [7] 0.977 | [9] 0.966 | [10] 1 | [12] 1.01 | [14] 1.01 | [16] 1.03 | [17] 1.06 | [18] 0.884 | [19] 0.978 | [20] 1.01 | [21] 1 | [23] 1.03 | [24] 0.958 | [25] 1.01 | [26] 0.964 | [27] 0.949 | [28] 0.949 | [29] 0.829

S=C(Nc1ccc(Cl)cc1)SCc1c(Cl)cccc1Cl
inactive: S. cerevisiae deletion strains, locus YAR019C, strain CDC15, active compounds read low 0.976 | S. cerevisiae deletion strains, locus YBL105C, strain PKC1, active compounds read low 0.984 | S. cerevisiae deletion strains, locus YBR135W, strain CKS1, active compounds read low 0.977 | S. cerevisiae deletion strains, locus YBR136W, strain MEC1, active compounds read low 0.996 | S. cerevisiae deletion strains, locus YBR160W, strain CDC28, active compounds read low 0.987 | S. cerevisiae deletion strains, locus YDL017W, strain CDC7, active compounds read low 0.984 | S. cerevisiae deletion strains, locus YDL028C, strain MPS1, active compounds read low 0.985 | [4] 0.993 | S. cerevisiae deletion strains, locus YDL108W, strain KIN28, active compounds read low 0.997 | S. cerevisiae deletion strains, locus YDL132W, strain cdc53, active compounds read low 0.979 | S. cerevisiae deletion strains, locus YDL214C, strain PRR2, active compounds read low 0.96 | S. cerevisiae deletion strains, locus YDR052C, strain DBF4, active compounds read low 0.989 | S. cerevisiae deletion strains, locus YDR054C, strain cdc34, active compounds read low 0.978 | S. cerevisiae deletion strains, locus YDR226W, strain ADK1, active compounds read low 0.983 | S. cerevisiae deletion strains, locus YDR477W, strain SNF1, active compounds read low 0.95 | S. cerevisiae deletion strains, locus YER123W, strain YCK3, active compounds read low 0.973 | S. cerevisiae deletion strains, locus YER133W, strain GLC7, active compounds read low 0.915 | S. cerevisiae deletion strains, locus YFL009W, strain cdc4, active compounds read low 0.977 | S. cerevisiae deletion strains, locus YFL029C, strain CAK1, active compounds read low 0.974 | S. cerevisiae deletion strains, locus YFR003C, strain YPI1, active compounds read low 0.984 | S. cerevisiae deletion strains, locus YFR019W, strain FAB1, active compounds read low 0.961 | S. cerevisiae deletion strains, locus YFR028C, strain CDC14, active compounds read low 0.971 | S. cerevisiae deletion strains, locus YGR040W, strain KSS1, active compounds read low 0.938 | S. cerevisiae deletion strains, locus YGR052W, strain FMP48, active compounds read low 1.06 | S. cerevisiae deletion strains, locus YGR092W, strain DBF2, active compounds read low 0.89 | [9] 0.996 | S. cerevisiae deletion strains, locus YHR079C, strain IRE1, active compounds read low 1.08 | S. cerevisiae deletion strains, locus YHR082C, strain KSP1, active compounds read low 1.03 | S. cerevisiae deletion strains, locus YHR205W, strain SCH9, active compounds read low 0.999 | S. cerevisiae deletion strains, locus YIL147C, strain SLN1, active compounds read low 0.992 | S. cerevisiae deletion strains, locus YJL095W, strain BCK1, active compounds read low 1.05 | S. cerevisiae deletion strains, locus YJL128C, strain PBS2, active compounds read low 0.967 | S. cerevisiae deletion strains, locus YJL157C, strain FAR1, active compounds read low 0.96 | S. cerevisiae deletion strains, locus YJR016C, strain ILV3, active compounds read low 0.973 | S. cerevisiae deletion strains, locus YJR066W, strain TOR1 (second series), active compounds read low 0.932 | S. cerevisiae deletion strains, locus YJR066W, strain TOR1, active compounds read low 1.02 | S. cerevisiae deletion strains, locus YKL048C, strain ELM1, active compounds read low 0.992 | S. cerevisiae deletion strains, locus YKL067W, strain YNK1, active compounds read low 0.972 | S. cerevisiae deletion strains, locus YKL101W, strain HSL1, active compounds read low 0.994 | S. cerevisiae deletion strains, locus YKL193C, strain SDS22, active compounds read low 0.978 | S. cerevisiae deletion strains, locus YKL203C, strain TOR2, active compounds read low 1.02 | S. cerevisiae deletion strains, locus YLR113W, strain HOG1, active compounds read low 1.09 | S. cerevisiae deletion strains, locus YLR133W, strain CKI1, active compounds read low 0.993 | S. cerevisiae deletion strains, locus YLR403W, strain SFP1, active compounds read low 0.95 | S. cerevisiae deletion strains, locus YML070W, strain DAK1, active compounds read low 0.957 | S. cerevisiae deletion strains, locus YMR001C, strain CDC5, active compounds read low 0.971 | S. cerevisiae deletion strains, locus YMR205C, strain PFK2 (second series), active compounds read low 0.987 | S. cerevisiae deletion strains, locus YMR277W, strain FCP1, active compounds read low 0.973 | S. cerevisiae deletion strains, locus YNL006W, strain LST8, active compounds read low 0.972 | S. cerevisiae deletion strains, locus YNL020C, strain ARK1, active compounds read low 0.983 | S. cerevisiae deletion strains, locus YNL161W, strain CBK1, active compounds read low 0.978 | S. cerevisiae deletion strains, locus YNL183C, strain NPR1, active compounds read low 1.03 | S. cerevisiae deletion strains, locus YNL207W, strain RIO2, active compounds read low 0.983 | S. cerevisiae deletion strains, locus YNL222W, strain SSU72, active compounds read low 0.976 | S. cerevisiae deletion strains, locus YNL307C, strain MCK1 (second series), active compounds read low 0.978 | S. cerevisiae deletion strains, locus YOL078W, strain AVO1, active compounds read low 0.979 | S. cerevisiae deletion strains, locus YOL136C, strain PFK27, active compounds read low 0.973 | S. cerevisiae deletion strains, locus YOR061W, strain CKA2, active compounds read low 0.955 | S. cerevisiae deletion strains, locus YOR119C, strain RIO1, active compounds read low 0.97 | S. cerevisiae deletion strains, locus YOR231W, strain MKK1, active compounds read low 1.06 | S. cerevisiae deletion strains, locus YOR329C, strain SCD5, active compounds read low 0.983 | S. cerevisiae deletion strains, locus YPL031C, strain PHO85, active compounds read low 0.956 | S. cerevisiae deletion strains, locus YPL153C, strain RAD53, active compounds read low 0.949 | S. cerevisiae deletion strains, locus YPL204W, strain HRR25, active compounds read low 0.939 | S. cerevisiae deletion strains, locus YPL209C, strain IPL1, active compounds read low 0.989 | S. cerevisiae deletion strains, locus YPL256C, strain CLN2, active compounds read low 1.08 | S. cerevisiae deletion strains, locus YPR025C, strain CCL1, active compounds read low 0.987 | S. cerevisiae deletion strains, locus YPR106W, strain ISR1, active compounds read low 0.994 | S. cerevisiae deletion strains, locus YPR111W, strain DBF20, active compounds read low 0.986 | S. cerevisiae deletion strains, strain NNK1, active compounds read low 0.999 | S. cerevisiae deletion strains, strain TSCII, active compounds read low 0.981

O=C(NC1Cc2ccccc2C1)c1cncc(Br)c1
inactive: [1] 1 | [2] 0.992 | [3] 0.982 | [4] 1 | [31] 1.05 | [5] 0.937 | [6] 0.99 | [7] 0.994 | [8] 0.985 | [9] 0.848 | [10] 0.985 | [11] 1.01 | [12] 0.994 | [13] 0.982 | [14] 0.99 | [15] 1.03 | [16] 0.985 | [17] 0.952 | [18] 0.992 | [19] 0.98 | [20] 0.991 | [21] 0.984 | S. cerevisiae deletion strains, locus YMR307W, strain GAS1, active compounds read low 0.912 | [23] 0.994 | [24] 0.966 | [25] 0.995 | [26] 0.982 | [27] 0.982 | [28] 0.98 | [29] 0.836 | [30] 0.988
